RPL19A-GFP yeast – alters RPL19A-GFP fluorescence in TOR pathway yeast screen. AID 2025. percent response vs DMSO, % at 10 µM. actives 0.3% (n = 330,000). S. cerevisiae RPL19A-GFP strain, flow cytometry, 3 h; hits give low values;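 active = percent response vs DMSO below 50%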;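 also: median channel GFP fluorescence of the barcoded RPL19A-GFP strain; ratio of sample median GFP to plate DMSO average so 100% = DMSO; lower means less RPL19A-GFP as with rapamycin TOR inhibition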
LAP4-GFP MLPCN – modulators of TOR pathway LAP4-GFP in S. cerevisiae. S. cerevisiae LAP4-GFP multiplex, flow cytometry GFP, 3 h; median GFP as percent of DMSO wells. GFP response vs DMSO, % at 10 µM. actives 0.34% (n = 320,000);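 active = GFP response vs DMSO above a set limit, about the screen mean plus 3 SD, cut at about 150% in these data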
MEP2-GFP yeast – modulators of TOR pathway MEP2-GFP in S. cerevisiae. S. cerevisiae MEP2-GFP strain, flow cytometry GFP, 3 h; 100% = DMSO control level. GFP response vs DMSO, % at 10 µM. actives 0.51% (n = 330,000). AID 2016;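 active = GFP response versus DMSO above a set limit, roughly screen mean plus 3 SD, cut at about 180% in these data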;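 also: median GFP fluorescence of the barcode-gated MEP2-GFP cells per well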
CIT2 TOR yeast – modulators of TOR pathway CIT2-GFP in S. cerevisiae. GFP response vs DMSO, % at 10 µM. S. cerevisiae CIT2-GFP strain, flow cytometry, 3 h; 100 means same as DMSO wells. actives 0.065% (n = 320,000);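 active = GFP response relative to DMSO above a set limit, near the screen mean plus 3 SD, cut at about 150% in these data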;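 also: ratio of well median GFP fluorescence to mean of DMSO wells on the plate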
AGP1-GFP MLPCN – yeast TOR pathway AGP1-GFP modulation; S. cerevisiae AGP1-GFP multiplex flow cytometry, 3 h; GFP as percent of DMSO wells; actives 0.02% (n = 320,000); AID 2066; GFP response vs DMSO, % at 10 µM;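 active = GFP response relative to DMSO above a set limit, near screen average plus 3 SD, cut at about 150% in these data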;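 also: median GFP channel fluorescence of the gated AGP1 strain per well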
LAP4-GFP pick2 – reconfirmed LAP4-GFP TOR pathway modulator in yeast; S. cerevisiae LAP4-GFP strain, flow cytometry GFP, 3 h; shares compounds with LAP4-GFP MLPCN; GFP response vs DMSO, % at 10 µM; actives 20% (n = 590);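 active = GFP signal as percent of the solvent control above about 150%, meaning raised reporter expression, limit read from the data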;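 also: ratio of well median GFP fluorescence to plate DMSO mean so 100% = DMSO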
MEP2-GFP pick2 – yeast MEP2-GFP modulation, second cherry pick | actives 10% (n = 590) | shares compounds with LAP4-GFP MLPCN | GFP response vs DMSO, % at 10 µM | S. cerevisiae MEP2-GFP strain, flow cytometry GFP, 3 h;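 active = GFP signal above 150% of the solvent control wells, that is a rise of more than half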;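 also: median channel GFP fluorescence of all gated yeast cells per well; ratio of median GFP to plate DMSO average so 100% = DMSO level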
RPL19A-GFP pick2 – yeast RPL19A-GFP TOR reporter modulation, second cherry pick | shares compounds with LAP4-GFP MLPCN | S. cerevisiae RPL19A-GFP strain, flow cytometry GFP, 3 h; hits give low values; 100% means same as DMSO wells | GFP response vs DMSO, % at 10 µM | actives 3% (n = 590);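 active = under 65% GFP response relative to DMSO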;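 also: median GFP channel fluorescence per well over the all cells gate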
CIT2 GFP CP2 – yeast CIT2-GFP TOR reporter modulation, second cherry pick. shares compounds with LAP4-GFP MLPCN. S. cerevisiae CIT2-GFP strain, flow cytometry GFP, 3 h; DMSO control wells read 100%. GFP response vs DMSO, % at 10 µM. actives 8% (n = 590);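 active = GFP response vs DMSO above about 150%, limit read from the data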;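 also: median green fluorescence per well over all gated yeast cells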
AGP1 GFP CP2 – yeast AGP1-GFP TOR reporter modulation, second cherry pick. shares compounds with LAP4-GFP MLPCN. S. cerevisiae AGP1-GFP strain, flow cytometry GFP, 3 h. percent response vs DMSO, % at 10 µM. 590 tested, under 10 active. AID 2643;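 active = over 150 percent of DMSO response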;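 also: median GFP channel fluorescence over all cells without mother daughter split; sample median GFP divided by mean DMSO control so 100% equals DMSO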
s288c autofluor – compound is autofluorescent in yeast s288c cells | 610 tested, under 10 active | S. cerevisiae s288c, 520 nm autofluorescence, flow cytometry, 3 h; hits give high values; zero means same as solvent-only cells | shares compounds with LAP4-GFP MLPCN | fluorescence change (kMESF span) at 33 µM;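 active = fluorescence span over the dose series, or activity score, above about 33, limit read from the data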
An asterisk follows results filed as active; · = not tested or not shown; [ ] = dose if it differs, or a comment. Compounds with a hit are over-represented: about 0.89% of the library has one in this group of screens.

SMILES	RPL19A-GFP yeast	LAP4-GFP MLPCN	MEP2-GFP yeast	CIT2 TOR yeast	AGP1-GFP MLPCN	s288c autofluor	others
Cc1cc(Br)c2c(c1)/C(=C/C(=O)c1cccs1)C(=O)N2	82	112	90	·	87	-0.2
O=C(O)Cc1ccc(NC(=S)Nc2ccc(Br)cc2Cl)cc1	93	102	96	89	92	·
CSCc1ccc(C(=O)N2CCC(CCC(=O)N(C)Cc3ccccc3)CC2)o1	102	96	95	99	101	·
COC(=O)c1c(NC(=O)CS(=O)(=O)c2ccccc2)sc(C)c1C	102	110	102	103	107	·
O=C(/C=C/c1ccccc1Cl)c1ccccc(=O)c1O	63	146	160	95	33	16	LAP4-GFP pick2=162*;MEP2-GFP pick2=222*;RPL19A-GFP pick2=76;CIT2 GFP CP2=145;AGP1 GFP CP2=77
O=C(NCCN1CCCC1)c1ccc(Cn2c(=S)[nH]c3cc4c(cc3c2=O)OCO4)cc1	83	153*	104	87	111	·	LAP4-GFP pick2=101;MEP2-GFP pick2=94;RPL19A-GFP pick2=99;CIT2 GFP CP2=106;AGP1 GFP CP2=97
CC1CC(C)CN(S(=O)(=O)N2CCCC(C(=O)NC3CCCCC3C)C2)C1 (stereo unspecified)	59	95	138	100	15	·	LAP4-GFP pick2=104;MEP2-GFP pick2=112;RPL19A-GFP pick2=98;CIT2 GFP CP2=110;AGP1 GFP CP2=102
CC1=NNC(=O)/C1=C\c1cn(-c2ccccc2)nc1-c1cccs1	92	263*	108	94	88	3
CC(=O)N(C(C)=O)c1ncnc2c1c(-c1ccc(Cl)cc1)nn2C(C)(C)C	95	96	93	90	97	-0.2	LAP4-GFP pick2=96;MEP2-GFP pick2=100;RPL19A-GFP pick2=98;CIT2 GFP CP2=94;AGP1 GFP CP2=92
N/C(Cc1ccc(Cl)cc1)=N\OC(=O)c1ccccc1	82	192*	106	111	62	1.7	LAP4-GFP pick2=218*;MEP2-GFP pick2=166*;RPL19A-GFP pick2=90;CIT2 GFP CP2=225*;AGP1 GFP CP2=77
C=CCOC(=O)c1ccc(N2CCN(c3ccccc3)CC2)nc1	99	94	104	99	90	·
CCCOc1ccc(C(=O)NNC(=S)NC(=O)c2ccco2)cc1	112	154*	110	111	113	1.1
CCN(CC(=O)Nc1ccccc1C(F)(F)F)CC(=O)NC1CC1	100	92	88	97	97	·
CCOC(=O)C1CCN(Cc2cc(=O)oc3c(C)c(C)ccc23)CC1	99	91	91	96	93	·
CC1(c2ccccc2)ON(c2ccccc2C(F)(F)F)C1=O (stereo unspecified)	92	114	75	78	73	0.3	LAP4-GFP pick2=128;MEP2-GFP pick2=113;RPL19A-GFP pick2=101;CIT2 GFP CP2=115;AGP1 GFP CP2=99
CC(C)[C@]1(c2ccccc2)ON(c2ccccc2C(F)(F)F)C1=O	94	94	94	94	93	-0.2	LAP4-GFP pick2=109;MEP2-GFP pick2=103;RPL19A-GFP pick2=104;CIT2 GFP CP2=114;AGP1 GFP CP2=108
Cc1ccc(C)c(/C=C/C(=O)c2ccccc(=O)c2O)c1	91	135	96	72	67	14	LAP4-GFP pick2=145;MEP2-GFP pick2=168*;RPL19A-GFP pick2=78;CIT2 GFP CP2=152*;AGP1 GFP CP2=82
Cc1ccc(/C=C/C(=O)c2ccccc(=O)c2O)c(C)c1	64	106	181*	103	20	0.91
CCC(C)[C@H](NC(=O)C1CCN(C(=O)[C@H](Cc2ccccc2)NS(=O)(=O)c2ccc(C)cc2)CC1)C(=O)O (stereo partly specified)	102	105	109	111	100	·
Cc1nc(Nc2nc3c(c(=O)[nH]2)CCC3)nc2ccccc12	65	93	109	71	67	·	LAP4-GFP pick2=117;MEP2-GFP pick2=112;RPL19A-GFP pick2=74;CIT2 GFP CP2=104;AGP1 GFP CP2=100
O=C1C(Cl)=C(Nc2ccccc2O)C(=O)N1CCc1ccccc1	103	99	104	98	97	0.4
O=C(Nc1ccc(Cl)cc1Cl)c1ccc2c(c1)OCCO2	98	105	99	86	92	·
CC(=O)c1ccc(N2CCN(C(=O)C3CCN(S(=O)(=O)c4ccc5c(c4)CC(C)N5C(C)=O)CC3)CC2)cc1 (stereo unspecified)	86	183*	94	90	109	·	LAP4-GFP pick2=104;MEP2-GFP pick2=105;RPL19A-GFP pick2=100;CIT2 GFP CP2=107;AGP1 GFP CP2=99
CC(=O)c1ccc(S(=O)(=O)N2CCCC(N(C)CCc3ccccn3)C2)cc1 (stereo unspecified)	105	94	112	126	97	·
CCOc1ccc(S(=O)(=O)Nc2cccc(C(=O)NCC(c3ccc(OC)cc3)N3CCOCC3)c2)cc1 (stereo unspecified)	101	99	105	110	106	·
SMILES	RPL19A-GFP yeast	LAP4-GFP MLPCN	MEP2-GFP yeast	CIT2 TOR yeast	AGP1-GFP MLPCN	s288c autofluor	others
O=C(Nc1cccc(C(F)(F)F)c1)Oc1ccc(Cl)c2cccnc12	95	202*	99	113	70	0.5
COc1ccc(S(=O)(=O)N2CCCC(C(=O)NC3CC3)C2)cc1Cl (stereo unspecified)	102	104	104	108	100	·
CCN(CC)C1=CC2=CC(=C(C#N)C#N)CCC2CC1 (stereo unspecified)	140	197*[may fluoresce green]	297*[may fluoresce green]	310*[may fluoresce green]	123	·	LAP4-GFP pick2=354*;MEP2-GFP pick2=470*;RPL19A-GFP pick2=128;CIT2 GFP CP2=434*;AGP1 GFP CP2=120
CCOC(=O)CNC(=O)c1cc(OC)cc(OC)c1	96	101	98	99	97	·
CC(=O)Oc1ccc(N2C(=O)C3C4C=CC(CO)(O4)C3C2=O)cc1 (stereo unspecified)	·	130	98	93	97	0.2
CCn1c(=O)c(C(=O)Nn2c(C)nc3ccccc3c2=O)c(O)c2ccccc21	52	96	101	122	75	·
COc1cccc(/C=N/Nc2ccc([N+](=O)[O-])cn2)c1O	97	156*	113	97	99	0.51	LAP4-GFP pick2=161*;MEP2-GFP pick2=114;RPL19A-GFP pick2=94;CIT2 GFP CP2=106;AGP1 GFP CP2=91
CC(C)(C)C(=O)NC(=S)Nc1ccc(F)cc1	96	101	92	86	91	·
O=C(NCCC1CCCCN1S(=O)(=O)c1ccccc1)C(=O)Nc1ccc(F)cc1F (stereo unspecified)	96	106	100	98	105	·
CS(=O)(=O)c1ccc(S(=O)(=O)N2CCC(CO)(CCCc3ccccc3)CC2)cc1	104	97	114	102	99	·
COc1ccc(Oc2nc(C)nc3c2oc2ccccc23)cc1	97	98	99	·	91	·
Cc1ccc(O)c(Cn2nnc3ccccc32)c1	110	113	99	95	101	·

Source: PubChem BioAssay (NMMLSC)
